± gives the standard deviation of the averaged measurements. The full ranking holds about 33,000 sequences; the median of “E-score (dimensionless, -0.5 to 0.5)” is about -0.049, and the highest 2% start at about 0.37. The entries come from a sample that favours the highest values as a whole.
These sequences were tested on T1, PmTbr T-box DNA-binding domain (GST fusion) (assay: PBM E-score of 8-mer (E-score (dimensionless, -0.5 to 0.5)); Tbr is Tbrain of the sea star Patiria miniata (Pm) or the sea urchin Strongylocentrotus purpuratus (Sp); higher = stronger binding preference). Conditions: the construct has about 5 more residues each side.
T1 sequence: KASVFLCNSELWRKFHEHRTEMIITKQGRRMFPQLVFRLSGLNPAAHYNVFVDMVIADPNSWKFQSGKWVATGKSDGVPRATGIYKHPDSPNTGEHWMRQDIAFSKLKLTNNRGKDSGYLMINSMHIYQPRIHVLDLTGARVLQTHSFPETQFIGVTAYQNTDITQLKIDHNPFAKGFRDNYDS
Protocol: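 Universal protein-binding microarray (Agilent AMADID 016060, 60-bp probes with a 35-bp variable region) incubated with 200 nM GST-fused Patiria miniata Tbr T-box DNA-binding domain (residues 272-466) in PBS pH 7.5. Scored for every ungapped 8-mer (given with its reverse complement) by the Universal PBM Analysis Suite as E-score (modified Wilcoxon-Mann-Whitney enrichment, range -0.5 to 0.5; >0.45 counts as bound) and Z-score of median probe intensity. Two replicate arrays (datasets 1 and 2).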
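Also: 200 nM protein in PBS on universal arrays averaged over duplicate arrays.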

| Sequence | PBM E-score of 8-mer |
| --- | --- |
| ACCTGGGG | 0.0226 ± 0.0096 |
| GATATAAC | 0.115 ± 0.0035 |
| CACATCAG | 0.162 ± 0.035 |
| ATGCGAAC | 0.13 ± 0.018 |
| CGCTACCA | 0.243 ± 0.024 |
| TCACCCGA | 0.0689 ± 0.025 |
| ACTCAAAT | -0.125 ± 0.039 |
| TGCTCCAA | -0.162 ± 0.04 |
| GCATAGTA | -0.202 ± 0.024 |
| GTGATTGA | 0.125 ± 0.042 |
| CAAGTGGG | 0.211 ± 0.016 |
| CCCAGGTA | -0.102 ± 0.03 |
| AAGAGCGC | -0.188 ± 0.004 |
| ACGGGCAA | -0.133 ± 0.057 |
| ACGCGCAT | 0.0257 ± 0.033 |
| AGTGCCAA | 0.3809 ± 0.0024 |
| GGAGAGGA | -0.1 ± 0.0036 |
| AGCTGTGA | 0.404 ± 0.017 |
| AATTAAGG | -0.152 ± 0.064 |
| CATCTGCC | -0.176 ± 0.007 |
| CTGTTAAA | 0.23 ± 0.015 |
| GCACACAC | 0.219 ± 0.039 |
| ATCAAGCC | -0.0171 ± 0.049 |
| ATACTTCC | 0.0697 ± 0.018 |
| GCTGACAC | 0.398 ± 0.013 |
| GATATACC | -0.114 ± 0.031 |

| Sequence | PBM E-score of 8-mer |
| --- | --- |
| ACCAACGA | 0.0332 ± 0.14 |
| ACACGTCT | 0.355 ± 0.021 |
| CATCACAG | 0.109 ± 0.038 |
| AGTGCGAT | 0.427 ± 0.0052 |
| CGTTCACA | 0.406 ± 0.012 |
| AAAAGTGA | 0.197 ± 0.059 |
| GGCAACAC | 0.38 ± 0.0047 |
| AGCAACAT | -0.000465 ± 0.079 |
| ACAAGACC | 0.0576 ± 0.017 |
| AAGTGCGG | 0.247 ± 0.0065 |
| AGGTCTGG | 0.0461 ± 0.012 |
| GAGTGAAA | 0.16 ± 0.1 |
| ACTCAGAC | 0.0474 ± 0.069 |
| AACACTCG | 0.237 ± 0.037 |
| ATACTGAA | -0.116 ± 0.013 |
| ATATGTGA | 0.24 ± 0.064 |
| TCCTCACA | 0.3327 ± 0.0011 |
| ACCTCACC | 0.261 ± 0.028 |
| ACTGTCAT | 0.163 ± 0.037 |
| TATGACAA | 0.0436 ± 0.061 |
| AGATGGAC | -0.281 ± 0.02 |
| CGTGCGCA | 0.0827 ± 0.019 |
| CCACATCC | -0.102 ± 0.032 |
| CCACCTCC | 0.305 ± 0.024 |
| AGGCGTCA | 0.4194 ± 0.0035 |
| CACTTCCC | 0.3321 ± 0.00048 |

| Sequence | PBM E-score of 8-mer |
| --- | --- |
| AGTGTGTA | 0.172 ± 0.073 |
| CGTTCGCC | 0.0701 ± 0.066 |
| ATTGTCGA | 0.0764 ± 0.052 |
| ATTAAGTC | -0.233 ± 0.059 |
| AAAAGTGT | 0.413 ± 0.015 |
| AGGTGCGC | 0.293 ± 0.023 |
| GTGCGAAC | 0.4794 ± 0.0017 |
| AACAATAT | 0.00943 ± 0.055 |
| ATCACACC | 0.4877 ± 0.0026 |
| CTCACGCA | 0.306 ± 0.019 |
| CGAATGGC | 0.0367 ± 0.0062 |
| AACACAGC | 0.0601 ± 0.048 |
| CCAAGGGA | 0.0414 ± 0.029 |
| AGTGCGGA | 0.265 ± 0.0086 |
| CAAGCTCC | -0.181 ± 0.059 |
| ACAAGTGT | 0.391 ± 0.0052 |
| CCACCTTC | 0.31 ± 0.02 |
| AGTGCTAC | 0.276 ± 0.031 |
| AGACACCG | 0.185 ± 0.012 |
| GACCTCAC | 0.0743 ± 0.032 |
| ATGTGTTG | 0.398 ± 0.008 |
| GGGACACC | 0.216 ± 0.077 |
| CGTGTGAC | 0.4054 ± 0.0011 |
| AGGTGTGC | 0.44 ± 0.0051 |
| AGGTGGAG | 0.141 ± 0.0032 |
| AAGTGCGA | 0.4835 ± 0.00061 |

| Sequence | PBM E-score of 8-mer |
| --- | --- |
| GCGTGAAC | 0.405 ± 0.021 |
| ACACCCTC | 0.429 ± 0.0062 |
| ATGTGCCA | 0.375 ± 0.0048 |
| AGTGACTA | 0.115 ± 0.011 |
| CAAGTGAC | 0.325 ± 0.021 |
| TACCTCCA | -0.00358 ± 0.099 |
| CTGTTACA | 0.197 ± 0.0076 |
| CGTCGCAC | 0.332 ± 0.021 |
| AGTGTCAT | 0.387 ± 0.0042 |
| ACACGTGT | 0.403 ± 0.023 |
| CGTGTCAG | 0.31284 ± 0.00018 |
| GCGTGTGA | 0.373 ± 0.016 |
| CACCTCGG | 0.426 ± 0.015 |
| GATCCTGA | -0.144 ± 0.049 |
| GTGTGACA | 0.4709 ± 0.0035 |
| AAGAGGTG | 0.4261 ± 0.00096 |
| CATACAGG | -0.17 ± 0.0088 |
| AGGTGCTG | 0.414 ± 0.019 |
| CTCCTAGC | 0.0648 ± 0.041 |
| CAGGTGGC | 0.364 ± 0.018 |
| TGTTAACA | 0.38 ± 0.0039 |
| AGCACCAC | 0.115 ± 0.054 |
| GAACACTA | 0.051 ± 0.077 |
| CGTGCCAC | 0.274 ± 0.03 |
| ACACATCG | 0.382 ± 0.017 |
| CCACCCTC | 0.0601 ± 0.017 |

| Sequence | PBM E-score of 8-mer |
| --- | --- |
| GGCACCAC | 0.225 ± 0.022 |
| GCACCACA | 0.133 ± 0.047 |
| CTCATTGC | -0.166 ± 0.087 |
| GCTGGCAC | 0.234 ± 0.064 |
| CTGTCACC | 0.428 ± 0.013 |
| TGTGAAAA | 0.38 ± 0.057 |
| CACCTGGG | 0.361 ± 0.029 |
| CGCTATAA | 0.164 ± 0.045 |
| ACGATGTG | 0.25 ± 0.067 |
| CCCACCTA | 0.184 ± 0.016 |
| ACTTTTTC | 0.124 ± 0.02 |
| AAGGTGCC | 0.405 ± 0.0071 |
| CTGACAAA | 0.12 ± 0.038 |
| CGGCCAGA | -0.215 ± 0.011 |
| ACATTAGG | 0.0856 ± 0.037 |
| CCATATAC | -0.00383 ± 0.065 |
| GAACCTTA | -0.144 ± 0.042 |
| ACGCGAAA | 0.133 ± 0.039 |
| ATGGTGCG | 0.187 ± 0.036 |
| ATGTGCGG | 0.0803 ± 0.028 |
| GCATCTGA | -0.0824 ± 0.1 |
| CACAGCTG | 0.296 ± 0.0054 |
| CGAATCAC | 0.124 ± 0.029 |
| AGCACCCT | 0.309 ± 0.031 |
| AGCACCGA | -0.00405 ± 0.11 |
| GCCTCTTA | -0.0658 ± 0.019 |

| Sequence | PBM E-score of 8-mer |
| --- | --- |
| CGAGGTAC | -0.1003 ± 0.00044 |
| CGGCTGTC | 0.0205 ± 0.07 |
| CACCTTTA | 0.404 ± 0.013 |
| TCTAAGAA | -0.239 ± 0.028 |
| CCTAGCAA | 0.128 ± 0.069 |
| AGGGTGGC | 0.191 ± 0.011 |
| CTTAGCGA | 0.184 ± 0.025 |
| GTGATAGA | 0.297 ± 0.042 |
| ACCACGTG | 0.169 ± 0.053 |
| CTAGGCCC | -0.274 ± 0.082 |
| AGATAAAT | -0.223 ± 0.057 |
| AACACGAG | 0.132 ± 0.0066 |
| CCGACACG | 0.261 ± 0.013 |
| AAAACCTA | -0.209 ± 0.086 |
| GACTACCA | -0.0358 ± 0.082 |
| CGAAGGGA | 0.00651 ± 0.088 |
| CTTTGGCA | 0.288 ± 0.017 |
| GCTTGTAA | -0.0775 ± 0.029 |
| ACGCAATC | -0.12 ± 0.013 |
| ATGACCTC | -0.0665 ± 0.086 |
| CTTAGGAA | -0.24 ± 0.011 |
| AACACCCT | 0.433 ± 0.017 |
| AAGTGTAT | 0.019 ± 0.037 |
| AAACCTCT | -0.362 ± 0.051 |
| GGCACCGA | -0.0859 ± 0.03 |
| CAAGTGTC | 0.38 ± 0.031 |

| Sequence | PBM E-score of 8-mer |
| --- | --- |
| AACACATG | 0.317 ± 0.013 |
| AGGAGATG | -0.0689 ± 0.011 |
| CCTCACAG | 0.127 ± 0.049 |
| GTGCTTGA | 0.00432 ± 0.026 |
| ATTATGCG | -0.162 ± 0.031 |
| GCCCAACA | 0.0617 ± 0.0082 |
| CCACCTAA | 0.146 ± 0.058 |
| CTCCGTCC | -0.281 ± 0.02 |
| GTGTCAAA | 0.448 ± 0.0094 |
| ATGCGAGA | 0.144 ± 0.02 |
| CACACAGG | 0.119 ± 0.044 |
| AAACTTCG | 0.00852 ± 0.068 |
| ACAACACG | 0.251 ± 0.017 |
| TGAAGCAA | -0.229 ± 0.055 |
| GGTGACAA | 0.47312 ± 1.4e-05 |
| CCGTGTCA | 0.236 ± 0.0063 |
| AAGATCGA | -0.152 ± 0.084 |
| TAAACCCA | -0.0858 ± 0.0046 |
| GACACTCC | 0.336 ± 0.029 |
| AGCGAAAG | -0.0461 ± 0.031 |

— the supplement of paper PMC4166925
